Rows were chosen to be rich in hits. Some 0.9% of all compounds tested hit in one or more screens of this group.
BJeLR viability: BJeLR cell viability loss, primary screen, luminescence, CellTiterGlo ATP | BJeLR fibroblasts viability, 48 h; HRASV12, hTERT and SV40 LT/ST transformed | viability loss activity score, % (concentration not given with the values) | actives 0.64% (n = 30,000) | AID 2275, 2010; in the data active means viability loss activity score above about 50%;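 further: higher score means fewer live cells and less ATP luminescence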
A1 inhib: inducers of caspase activity in MEF A1-2A-BIM cells, primary screen, A1 inhibitor project, cell-based, CaspaseGlo luminescence. caspase-Glo luminescence, 3 h; percent of clofoctol signal, DMSO as zero. caspase activation, % (no concentration beside the values). actives 0.51% (n = 21,000). AID 2241, 2010;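 active means most replicate scores above 10, or exactly half above 10 with mean activity above 10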;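 further: effector caspase 3 and 7 activity cleaving a DEVD luciferin substrate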
Each line names hits and unclear results; the compound was inactive in the other large screens.

CCOC(=O)C1=NN(c2ccc(C)cc2)C2c3cccc4cccc(c34)C12 (stereo not drawn)	none
CSc1nc(-c2ccc(Cl)cc2)nn1C(=O)N(C)C	none
COc1ccc(/C=C/C(=O)C2C(=O)NC34CCCCC3C2c2ccccc2O4)c(OC)c1OC (stereo not drawn)	none (no result: A1 inhib)
C[C@]12CC[C@H]3[C@@H](CC[C@]4(O)C[C@@H](O)CC[C@]34C=O)[C@@]1(O)CC[C@@H]2C1=CC(=O)OC1	BJeLR viability 82
COc1ccc(-n2c(C)nc3ccccc3c2=O)cc1	none
C=CC(C)(C)[C@]12C=C(OC)C(=O)N3/C(=C/c4cnc[nH]4)C(=O)N[C@@]31N(OC)c1ccccc12	none
OC[C@H]1O[C@@H](Oc2c[nH]c3ccc(Br)c(Cl)c23)[C@H](O)[C@@H](O)[C@H]1O	none
C[C@@H]1O[C@@H](O[C@H]2[C@H](O)[C@@H](O)[C@H](O[C@@H]3C=C4CC[C@@H]5C(CC[C@]6(C)[C@@H](c7ccc(=O)oc7)CC[C@]56O)[C@@]4(C)CC3)O[C@@H]2CO)[C@H](O)[C@H](O)[C@H]1O (stereo partly drawn)	BJeLR viability 125
COC1CC(OC2C(C)OC(OC3C(C)OC(OC4C(C)OC(O[C@H]5CC[C@@]6(C)C(=CC[C@]7(O)C6CC(OC(=O)c6ccccc6)[C@@]6(C)[C@]7(O)CC[C@@]6(O)C(C)=O)C5)CC4OC)CC3OC)CC2OC)OC(C)C1O (stereo partly drawn)	BJeLR viability 75
C[C@@H]1O[C@@H](OC2CCC3(C)C4CCC5(C)C(C6=CC(=O)OC6)CCC5(O)C4CC[C@H]3C2)[C@H](O)[C@H](O)[C@H]1O (stereo partly drawn)	BJeLR viability 101
COc1ccc(C(=O)O[C@H]2CC[C@@]3(C)[C@@H]4CC[C@H]5[C@]6(O)C[C@H](O)[C@@]7(O)[C@@H](CN8C[C@@H](C)CC[C@H]8[C@@]7(C)O)[C@]6(O)C[C@@]53O[C@]24O)cc1OC	none
Cc1ccccc1OCCCn1cc(C(=O)C(C)(C)C)c2ccccc21	none (no result: A1 inhib)
COC[C@H]([C@@H](O)[C@@H](O)C(=O)NCC[C@@H](C)c1nc(/C=C/C[C@H]2OC3(C[C@H](O)[C@H]2C)OC([C@@H](C[C@@H](O)[C@@H](C)[C@@H](O)[C@@H](C)/C=C(C)/C(C)=C/C=C/C(C)=C\C#N)OC)[C@@H](OP(=O)(O)O)C3(C)C)co1)N(C)C (stereo partly drawn)	BJeLR viability 69
CO[C@H](C)C(O)(C(=O)OCC1=CCN2CC[C@H](O)[C@@H]12)C(C)C (stereo partly drawn)	none
COC(=O)[C@@]1(O)C[C@@H]2O[C@@]1(C)n1c3ccccc3c3c4c(c5c6ccccc6n2c5c31)C(=O)NC4	A1 inhib 13 (no result: BJeLR viability)
C[C@H](N)C(=O)N[C@@H](C)C(=O)N[C@@H](Cc1ccccc1)C(=O)CCl	none
Cn1c(CCN)nc2ccccc21	none
CSc1ncccc1C1=N/C(=C\N(C)C)C(=O)O1	none
Cc1cc(-n2c(=S)[nH]c3ccccc3c2=O)ccc1Br	none
CO[C@H]1[C@H](O)[C@H](O[C@H]2CC[C@]3(C)C4CC[C@]5(C)[C@H](C6=CC(=O)OC6)CC[C@]5(O)C4CC[C@@H]3C2)O[C@@H](C)[C@@H]1O (stereo partly drawn)	BJeLR viability 116
C=C1C(=O)O[C@@H]2/C=C(/C)CC/C=C(/C)C[C@@H](OC(=O)/C(=C/CO)CO)C12 (stereo partly drawn)	none
CC(Cc1c[nH]c2ccccc12)N(Cc1ccccc1)Cc1ccccc1 (stereo not drawn)	none (no result: A1 inhib)
CC(=O)NCC1CCCN2CCCCC12 (stereo not drawn)	none
C/C1=C/C(=O)O[C@@H]2C[C@@H](CC[C@H](C)/C=C\CC1)O[C@@](O)([C@@H]1CSC(=O)N1)C2	A1 inhib 23
COc1ccc([C@H]2Oc3c(I)c(OC)cc(OC)c3C[C@@H]2O)cc1OC	none
CC[C@@H]1/C=C\C=C\C[C@H](C)C(O)[C@](C)(O)C(=O)[C@H](C)C(O)[C@H](C)C(=O)[C@H](C)[C@@H](O)[C@H](C)/C=C/C(=O)O[C@H]2[C@@H](C)[C@@H](CC1)O[C@@]1(CC[C@@H](C)[C@@H](C[C@H](C)O)O1)[C@@H]2C (stereo partly drawn)	none
COc1ccc(C[C@H]2NC[C@H](O)[C@H]2OC(C)=O)cc1	BJeLR viability 117, A1 inhib 13
CCc1nc2ccccc2c(=O)n1-c1ccccc1Cl	none
